USP1-UAF1 inh: USP1/UAF1 (human) deubiquitinase inhibition; AID 743255; 390,000 compounds, 0.23% hits; Potency, µM (top dose mostly 57.1 µM), usual class: inhibitors; recombinant USP1/UAF1, Ub-Rhodamine cleavage fluorescence; O94782; active = well fitted inhibition curve with a large enough effect; inconclusive = small, poorly fitted or top-dose-only effect; inactive = no such curve, though single readings can be large or run the other way; also: nearly all actives have a fitted effect of over 60% in size
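USP1/UAF1 complex at 1 nM was preincubated with compound for 15 min at room temperature, then Ub-Rho substrate (150nM final) was added. Fluorescence (480/540 nm) was read kinetically, 6 reads every 60 seconds.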
TRHR enhancer: allosterically enhances the human TRH receptor. P34981. TRHR cells, fluo-8 calcium fluorescence, EC20 TRH enhancement. enhancement, % at 2 µM. 360,000 compounds, 0.66% hits. AID 493056; in the data active = enhancement above about 30%
Target sequence (P34981 whole entry, looked up): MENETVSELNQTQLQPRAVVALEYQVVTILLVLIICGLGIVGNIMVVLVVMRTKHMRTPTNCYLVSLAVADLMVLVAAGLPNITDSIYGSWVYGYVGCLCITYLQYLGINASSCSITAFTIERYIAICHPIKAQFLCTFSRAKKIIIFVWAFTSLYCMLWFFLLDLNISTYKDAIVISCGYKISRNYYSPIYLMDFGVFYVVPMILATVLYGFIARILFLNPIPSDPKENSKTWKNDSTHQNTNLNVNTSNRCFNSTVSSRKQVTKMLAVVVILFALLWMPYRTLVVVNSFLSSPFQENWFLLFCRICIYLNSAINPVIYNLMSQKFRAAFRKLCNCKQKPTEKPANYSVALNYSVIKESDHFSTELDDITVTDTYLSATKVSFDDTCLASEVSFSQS
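TRHR-expressing cells loaded with fluo-8 calcium dye were read kinetically (ex 480/em 530) during compound addition, then stimulated with an EC20 of TRH (10 nM final). Enhancement of the Gq-mediated intracellular calcium response was scored.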
D1 antagonist: human D1 dopamine receptor antagonism; P21728; HEK293 TREx D1 cells, calcium flux, dopamine EC80; hits give low values; activity change, negative = inhibition, % at 10 µM; 360,000 compounds, 3.2% hits; AID 504652; in the data active = activity change below about -30%
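HEK293 T-REx cells expressing inducible, force-coupled D1 receptor; no-wash Ca dye, 30–90 min RT. Cmpd → 180 s read at 1 Hz → EC80 DA → 180 s read.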
TRHR agonist: TRH receptor (human) agonism; P34981; TRHR cells, calcium flux fluo-8, FDSS agonist mode; activation, % at 2 µM; 360,000 compounds, 0.18% hits
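In this calcium-flux screen, cells bearing human TRHR are dye-loaded with fluo-8, baselined for 10 cycles, then exposed to library compounds; positive kinetic calcium responses during the agonist phase mark hits, with TRH as control.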
D1 agonist: agonists of human D1 dopamine receptor; HEK293 T-REx D1 cells, calcium flux, agonist mode; activation, % at 2 µM; 360,000 compounds, 1% hits; AID 504660
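Agonism was scored from calcium flux recorded over 180 s (1 read/s) after pintool compound addition, following a 10-cycle baseline. Cells were inducible force-coupled HEK293 TREx D1, plated overnight at 30 C and loaded with no-wash calcium dye.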
D1 potentiator: enhances dopamine response at the human D1 receptor | HEK293 TREx D1 cells, calcium flux, dopamine EC20 potentiation | potentiation, % at 10 µM | P21728 | 360,000 compounds, 0.036% hits; in the data active = potentiation above about 30%
Numbers stand for hits; . = inactive; ? = inconclusive; / = not tested or not shown; ! = not confirmed by another sample. This is a sample that favours compounds with a hit; in the whole collection about 4.4% have one here. Rule as the data show it, unless noted: active = activation above about 30%; inactive = the rest.

SMILES	USP1-UAF1 inh	TRHR enhancer	D1 antagonist	TRHR agonist	D1 agonist	D1 potentiator
CCc1ccc(-c2cc(C)no2)cc1S(=O)(=O)Nc1ccc(C)cn1	?	.	-45!	.	.	.
COC(=O)c1ccc(NC(=O)C2CCCN(S(C)(=O)=O)C2)cc1 (configuration not stated)	.	.	-33	.	.	.
CCS(=O)(=O)N1CCc2cc(C(=O)Nc3cc(OC)c(Cl)cc3OC)ccc21	.	.	.	.	.	.
Cc1nn(-c2ccc(N3CCOCC3)nn2)c(C)c1CCC(=O)NCc1ccc(F)cc1	.	33.9!	.	.	.	.
COc1ccccc1/C=C/C(=O)OCC(=O)Nc1ccccc1Sc1ccccc1	.	.	.	.	50	.
N#C[C@@H]1N(Cc2ccccc2)C(=O)[C@H]2CC3C=CC21O3 (some centres not stated)	.	.	-31.7	.	.	.
O=C(c1ccc(Cl)cc1)N1CCCCC1CCN1CCOCC1 (configuration not stated)	.	.	.	.	.	.
CCCCSCCCNC(=O)c1cn(CC)c2ccc(S(=O)(=O)N3CCCCCC3)cc2c1=O	.	.	.	.	.	.
CC(NC(=O)C(=O)NCCCn1ccnc1)c1ccccc1 (configuration not stated)	.	.	.	.	.	.
Cc1cc(N(C)Cc2ccccc2)n2nc(-c3ccc(C(C)(C)C)cc3)nc2n1	.	.	.	.	.	.
O=C(CCCCN1CCCCC1)c1ccc2c(c1)Cc1ccccc1-2	.	.	-36	.	31	.
Cc1ccc2nc(/C(C#N)=C\c3ccc(N4CCOCC4)o3)[nH]c2c1	25µM	.	.	.	.	.
CCCCCn1c(=O)[nH]c2cc(C(=O)NCc3ccc(OC)cc3)ccc2c1=O	.	.	.	.	.	.
COc1ccc(NS(=O)(=O)c2ccc3c(c2)CC(C)N3C(=O)C2CCC2)cc1OC (configuration not stated)	.	.	.	.	.	.
CN1C(=O)C(C)(C)c2cc(S(=O)(=O)N3CCN(c4ccccc4)CC3)ccc21	.	.	-40	.	.	.
CCOC(=O)c1c(C)[nH]sc1=S	.	33.4	.	.	.	.
CCc1nn(CC(=O)Nc2c(C)cc(C)cc2C)c(=O)c2cc3sccc3n12	.	.	.	.	.	.
O=C(C1=NN(c2ccccc2)C2C(=O)N(c3cccc(Cl)c3)C(=O)C12)c1ccccc1 (configuration not stated)	?	.	.	41	104	.
CCC(=O)Nc1ccccc1-c1nc2ccccc2n(Cc2cccc(Br)c2)c1=O	.	.	.	.	.	.
COc1ccccc1-c1nnc(SCC(=O)c2ccc(F)cc2)n1-c1ccccc1	.	.	.	.	.	.
CCc1ccccc1NC(=O)CN(c1ccccc1)S(=O)(=O)c1ccsc1C(=O)OC	.	.	.	.	.	.
COc1ccc(CCNC(=O)c2ccc(Cl)c(S(=O)(=O)N3CCCCCC3)c2)cc1	.	.	.	.	.	.
CN(C)c1ccc(/C=C/C(=O)c2c(O)c3ccccc3oc2=O)cc1	?	.	.	38	156	.
O=C1OCC(CO)(CO)N=C1NNc1ccccc1Cl	.	31	.	.	.	.
Cc1nc2nc(SCC(=O)NCc3ccccc3)nn2c(C)c1Cc1ccccc1Cl	.	.	.	.	.	.
SMILES	USP1-UAF1 inh	TRHR enhancer	D1 antagonist	TRHR agonist	D1 agonist	D1 potentiator
CCOCC(=O)Nc1cccc(OC)c1	.	30	.	.	.	.
CN1CCN(c2ccc(NC(=O)c3ccc(Cl)cc3Cl)cc2)CC1	.	.	-43.5	.	.	.
O=C(C1=C[C@H](C2CC2)C[C@H](OCCCCO)O1)N1CCN(Cc2ccc3c(c2)OCO3)CC1	.	.	.	.	.	.
O=C(N/N=C/c1ccco1)c1cc(-c2ccc(Br)s2)[nH]n1	.	.	.	.	.	.
O=C(c1ccc2c(c1)N(Cc1cccc(Cl)c1)C(=O)c1ccccc1S2=O)N1CCN(c2cccc(C(F)(F)F)c2)CC1 (configuration not stated)	.	.	.	.	.	.
CCCn1nc(C(=O)NCc2ccccn2)c2ccccc2c1=O	.	.	-39	.	.	.
CCOc1ccc(-n2ccnc2SCC(=O)Nc2cccc3ccccc23)cc1	.	.	.	.	.	.
Cc1ccccc1CN1C(=O)C(O)(CC(=O)c2cccc(Br)c2)c2ccccc21 (configuration not stated)	.	.	.	.	.	.
Cc1ccc(/C(C#N)=C\c2ccc(N3CCOCC3)o2)cc1	25µM	.	.	.	.	.
CCn1c(=O)c(C(=O)NNC(=O)c2ccccc2F)c(O)c2ccccc21	.	.	-42	43	83	.
O=C(Nc1ccc(N2CCOCC2)cc1)C1CCCCN1S(=O)(=O)c1ccccc1 (configuration not stated)	.	.	-32	.	.	.
O=S(=O)(NCCc1csc2nc(-c3ccccc3)nn12)c1ccc(Oc2ccccc2)cc1	.	.	/	.	.	.
O=C(Nc1ccnn1C1CCN(Cc2ccccn2)CC1)c1cccc(F)c1	.	.	-38	.	.	.
CN1CCN(Cc2c(O)ccc3cc(-c4ccccc4)c(=O)oc23)CC1	?	.	.	.	.	.
OCCCc1nc2n(n1)C(c1cccs1)C=C(c1ccccc1)N2 (configuration not stated)	/	.	.	41	34	/
COc1ccccc1NC(=O)Cn1c(=O)n(Cc2ccco2)c(=O)c2cccnc21	.	.	.	.	.	.
Cc1cccc(C(=O)Nc2ccc(S(=O)(=O)N3CCC(c4nc5ccccc5s4)CC3)cc2)c1	.	.	.	.	.	.
Cc1cc(Cl)c(OCCOCCN2CCC(C)CC2)c(Br)c1	.	.	.	.	34	.
Cc1nc2scc(C)n2c(=O)c1S(=O)(=O)Nc1cccc(C(F)(F)F)c1	.	.	.	.	.	.
CCC(=O)OCc1c(C(F)(F)F)nn(C)c1Sc1ccc(Cl)cc1	.	.	-33	.	.	.
Cc1ccc(CNC(=O)C2CCC(CNS(=O)(=O)c3ccc(C)cc3)CC2)cc1 (configuration not stated)	.	.	.	.	.	.
CC(=O)OCc1cc(=O)n2nc(C3CCCCC3)sc2n1	.	.	.	.	.	.
O=C(c1ccc(Cl)c(S(=O)(=O)N2CCOCC2)c1)N(Cc1ccco1)Cc1cccs1	.	.	.	.	.	.
C=C(C)COc1ccc(C2NC(=O)c3ccccc3O2)cc1OCC (configuration not stated)	.	.	-49.1	.	.	.

Screening data from PubChem BioAssay.
